{"source": "ChEMBL document CHEMBL3988442", "about": "“University of Dundee, Small-Polar-MMV Screening Library” (2021)", "note": "Among all 48,000 compounds or so, about 13,000 (27%) showed an effect of 50% or more. Some of the results follow."}
{"test_system": "Wolbachia pipientis", "assay": "Anti-Wolbachia Cell-Based Screen", "format": "functional", "parameters": "scale not given: in the data most compounds retested in dose-response had high values", "settings": "5 µM", "units": {"Percent Effect": "%"}}
{"compound": "Cc1ccc(CC(NC(=O)Cn2cnnn2)c2ccccn2)cc1", "note": "(centres undefined)", "Percent Effect": 13.96}
{"compound": "Cc1nn(C)c2cnn(CC(=O)NCCc3ccccc3)c12", "Percent Effect": -4.573}
{"compound": "Cn1cc(-c2nc(C(=O)N3CCCC3Cn3cccn3)cs2)cn1", "note": "(centres undefined)", "Percent Effect": 119.5}
{"compound": "CSCCC1c2nc[nH]c2CCN1Cc1cncn1C", "note": "(centres undefined)", "Percent Effect": -0.6967}
{"compound": "CN(Cc1ccccc1)C(=O)c1nc(S(C)(=O)=O)n2ccccc12", "Percent Effect": -0.6664}
{"compound": "CN(CC(=O)NC(c1ccc(F)cc1)C(F)(F)F)S(C)(=O)=O", "note": "(centres undefined)", "Percent Effect": -15.92}
{"compound": "CS(=O)(=O)c1ccccc1C(=O)NCC1Cc2ccccc2O1", "note": "(centres undefined)", "Percent Effect": -10.07}
{"compound": "Cc1ccccc1C(NC(=O)Cn1cc(C2CC2)nn1)C1CC1", "note": "(centres undefined)", "Percent Effect": 6.908}
{"compound": "Cc1csc(CNC(=O)NCC(O)c2cccc(Cl)c2)n1", "note": "(centres undefined)", "Percent Effect": -23.66}
{"compound": "CCc1cnc(CN(C)C2CCN(CCn3cc(C#N)cn3)C2)o1", "note": "(centres undefined)", "Percent Effect": 85.15}
{"compound": "CC1=NN(c2ccc(C(=O)N3CCCC(n4ccnc4)C3)cc2)CC1", "note": "(centres undefined)", "Percent Effect": -6.024}
{"compound": "Cn1ccnc1CN1C[C@@H](CN2CCCC2)[C@@H](CO)C1", "Percent Effect": 2.193}
{"compound": "COCC(=O)Nc1ccc2c(c1)CN(C(=O)c1ccco1)CC2", "Percent Effect": 105.1}
{"compound": "NC(=O)C(NC(=O)c1ccc(NC2CC2)nc1)c1ccccc1", "note": "(centres undefined)", "Percent Effect": 15.13}
{"compound": "CC(=O)N1CCOC[C@H](Oc2ccc(C(F)(F)F)cc2)C1", "Percent Effect": -13.29}
{"compound": "COc1cccc(N2CCN(Cc3ccc4ccn(C)c4c3)CC2=O)c1", "Percent Effect": 113.3}
{"compound": "COc1ccc(Cl)cc1C(=O)N(C)Cc1cc(C)on1", "Percent Effect": -1.731}
{"compound": "CN1CCN(C(=O)[C@H]2C[C@H]3[C@H](CCN3Cc3cccs3)O2)CC1.O=C(O)C(F)(F)F.O=C(O)C(F)(F)F", "Percent Effect": 106.2}
{"compound": "CC(C#N)CN(C)Cc1ccc(Cl)c2cccnc12", "note": "(centres undefined)", "Percent Effect": -6.534}
{"compound": "CCCc1cc(C(=O)NCCCC(=O)N2Cc3ccccc3C2)[nH]n1", "Percent Effect": -1.2}
{"compound": "CCOC(=O)C(C)NC(=O)CCc1ccc(F)cc1", "note": "(centres undefined)", "Percent Effect": 2.833}
{"compound": "Cc1cc(F)ccc1NC(=O)Cn1cc(C(=O)O)ccc1=O", "Percent Effect": -9.145}
{"compound": "O=C(CCC1CCCC1)N1C[C@H]2CC[C@@H]1CN(Cc1ccncc1)C2", "Percent Effect": 3.308}
{"compound": "CCc1c(C)nn(CC(=O)NC(C(=O)O)c2c(C)n[nH]c2C)c1C", "note": "(centres undefined)", "Percent Effect": 1.191}
{"compound": "COCCCC1CCCN(C(=O)CCc2cc(O)no2)C1", "note": "(centres undefined)", "Percent Effect": -11.88}
{"compound": "CCCN(C)C(=O)c1ccc2c(c1)[nH]c(=O)n2CCOCC", "Percent Effect": -27.89}
{"compound": "Nc1ccc(C(=O)N2C[C@@H]3CC[C@H](C2)N(Cc2ccccc2)C3)cn1", "Percent Effect": 108.6}
{"compound": "CN(CCc1ccccn1)c1cnn(C)c(=O)c1Br", "Percent Effect": 101.4}
{"compound": "CC(C)(CNC(=O)NCCc1ccn(-c2ccccc2)n1)C(N)=O", "Percent Effect": 145.8}
{"compound": "Cc1nc(CN2CCN(c3nc4c(s3)c(C)nn4C)CC2)cs1", "Percent Effect": 119.2}
{"compound": "Cc1ccc(CN2CCO[C@@H]3C[C@@H](C(=O)NC(C)C)C[C@H]32)o1.O=C(O)C(F)(F)F", "Percent Effect": -8.614}
{"compound": "CC(NCCn1cccn1)c1cc(F)ccc1F", "note": "(centres undefined)", "Percent Effect": 17.19}
{"compound": "CCCN(Cc1cnc2ccccc2n1)Cc1ccccc1OC", "Percent Effect": -2.298}
{"compound": "Cc1nc(C(=O)N2CCCC(n3cncn3)C2)cs1", "note": "(centres undefined)", "Percent Effect": -4.147}
{"compound": "Cc1cc(C)n(CCC(=O)N2CCC(c3nc(C(C)C)no3)CC2)n1", "Percent Effect": 8.819}
{"compound": "O=C(Nc1ccc(CC(=O)N2CCSCC2)cc1)NC1CCCC1", "Percent Effect": -7.412}
{"compound": "Cc1nn(C)c(C)c1C1CCCN1C(=O)c1nccnc1N", "note": "(centres undefined)", "Percent Effect": 101}
{"compound": "CCC1(CO)CCCN(Cc2nccn2Cc2ccccc2)C1", "note": "(centres undefined)", "Percent Effect": 7.742}
{"compound": "CNC(=O)C1CN(C(C)C)CCN1c1nc(C)cc(C)n1", "note": "(centres undefined)", "Percent Effect": 92.65}
{"compound": "Cc1noc(C)c1CCC(=O)N1CCCC(n2ccnc2C)C1", "note": "(centres undefined)", "Percent Effect": -0.2444}
{"compound": "CCNC(=O)[C@@H]1CCCN1C(=O)c1cccc(CCC(C)(C)O)c1", "Percent Effect": 104.5}
{"compound": "Cc1ccc(N2CCCC(N(C)Cc3cc(C)no3)C2)nn1", "note": "(centres undefined)", "Percent Effect": 1.683}
{"compound": "CCc1cc(N(C)Cc2[nH]nc3c2CCC3)nc(N2CCOCC2)n1", "Percent Effect": 17.45}
{"compound": "Cc1ccc(CN2CCc3[nH]nc(C(=O)N(C)C)c3C2)s1.O=C(O)C(F)(F)F.O=C(O)C(F)(F)F", "Percent Effect": -17.1}
{"compound": "O=C(c1ccccc1OC1CCCC1)N1CCCC(n2cncn2)C1", "note": "(centres undefined)", "Percent Effect": 131.9}
{"compound": "Cc1nc(C2CCCN(C(=O)c3ccc(N4CCCC4)nc3)C2)no1", "note": "(centres undefined)", "Percent Effect": -0.5946}
{"compound": "COCCS(=O)(=O)NC(C)c1ccc(-n2nc(C)cc2C)cc1", "note": "(centres undefined)", "Percent Effect": -14.21}
{"compound": "CC(=O)N(C)c1nc(CN2CCN(Cc3nccn3C)CC2)cs1", "Percent Effect": -41.34}
{"compound": "Cc1cnn(CCNCc2ccc(OCC(N)=O)cc2)c1", "Percent Effect": -9.498}
{"compound": "Cc1nc(NCCN2CCCC2=O)cc(C2CN(C(C)C)CCO2)n1", "note": "(centres undefined)", "Percent Effect": 108.1}
{"compound": "COC(=O)c1sc(NCc2ccc(N3CCC(O)CC3)c(F)c2)nc1Cl", "Percent Effect": -2.093}
{"compound": "O=S(=O)(C1CC1)N1CC[C@H](OCC2CC2)[C@@H]1Cc1ccncc1", "Percent Effect": -12.77}
{"compound": "Cc1cc(CN2CCc3nc(C(C)C)nc(O)c3CC2)c(C)s1", "Percent Effect": 120.7}
{"compound": "CNc1nc(CNC(=O)Nc2cccc(F)c2C)cs1", "Percent Effect": -1.885}
{"compound": "CC(CO)NC(=O)Nc1ccc(CC#N)cc1", "note": "(centres undefined)", "Percent Effect": -17.07}
{"compound": "Cc1nc2c(C(=O)N[C@H]3C[C@H]4CN(C)CCN4C3)cccc2[nH]1", "Percent Effect": 8.866}
{"compound": "COc1cccc(-n2nnc(C(=O)N3CCCC3)c2C)c1", "Percent Effect": -5.233}
{"compound": "Cc1nnc(CN(Cc2cccc(Br)c2)C2CC2)o1", "Percent Effect": -10}
{"compound": "CC(C(=O)N1CCN(CCOc2ccccc2)CC1)n1cncn1", "note": "(centres undefined)", "Percent Effect": -7.881}
{"compound": "CN(C)c1ccc(CCCNC(=O)NCC(O)c2ccsc2)cc1", "note": "(centres undefined)", "Percent Effect": 3.16}
{"compound": "Cc1nn(-c2ccccn2)c(C)c1[C@@H]1C=C[C@@H](NC(=O)NC(C)C)C1", "Percent Effect": 4.559}
{"compound": "Cn1cc(CN2CCC3(CCCN(Cc4ccccn4)C3)CC2)cn1", "Percent Effect": -1.039}
{"compound": "Cc1nsc(NC(=O)NC2(CN3CCOCC3)CCCCC2)n1", "Percent Effect": 1.675}
{"compound": "NC(=O)c1cc(C2CCCN(CCCOc3ccccc3)C2)n[nH]1", "note": "(centres undefined)", "Percent Effect": -3.314}
{"compound": "CCCn1cc(CN2CCCC2c2nccc(CN(C)C)n2)cn1", "note": "(centres undefined)", "Percent Effect": 91.04}
{"compound": "CCc1nc(CN2CCCN(C(=O)COC)CC2)cs1", "Percent Effect": 6.894}
{"compound": "Cc1cnn(CCCNC(=O)NCCC(=O)Nc2ccccc2)c1", "Percent Effect": 97.62}
{"compound": "CCN(C)C[C@@H]1CN(Cc2cnc3c(S(C)(=O)=O)cnn3c2)C[C@@H]1CO", "Percent Effect": -15.72}
{"compound": "COc1ccc(CC(=O)N2CC[C@@H]3[C@H](CC2)N(C)CCS3(=O)=O)cc1.O=C(O)C(F)(F)F", "Percent Effect": 16.94}
{"compound": "CNC(=O)[C@@]12CCO[C@@H]1CCN(S(=O)(=O)c1ccccc1)C2", "Percent Effect": -56.29}
{"compound": "Cc1oc(C(=O)O)cc1S(=O)(=O)Nc1ccccc1F", "Percent Effect": 96.87}
{"compound": "O=C(NCCn1ccnc1)N1CCCC1c1ccsc1", "note": "(centres undefined)", "Percent Effect": 8.592}
{"compound": "CCC(C)CS(=O)(=O)NC(=O)C1CC1", "note": "(centres undefined)", "Percent Effect": -14.71}
{"compound": "COCCN(Cc1ccc(F)cc1Cl)C(=O)c1cnn(C)c1C", "Percent Effect": -5.759}
{"compound": "Cc1nc(C)n(CC2CCCN(CCCOc3ccccc3)C2)n1", "note": "(centres undefined)", "Percent Effect": -19.22}
{"compound": "CC(NC(=O)Cn1cccnc1=O)c1ccc(C(F)(F)F)cc1", "note": "(centres undefined)", "Percent Effect": -2.849}
{"compound": "Cn1cccc1C(=O)N1CCCC2(CCCN2Cc2cccnc2)C1", "note": "(centres undefined)", "Percent Effect": 0.2442}
{"compound": "Cc1cc(N2CCC(NC(=O)CCc3cnn(C)c3)CC2)nc(C)n1", "Percent Effect": -6.539}
{"compound": "CCC(=O)N1CCC(NC2CCCC2)C1", "note": "(centres undefined)", "Percent Effect": -2.557}
{"compound": "CC(C)NC(=O)c1cc2c(s1)CCN2c1ncccn1", "Percent Effect": 92.76}
{"compound": "Cc1cccc(S(=O)(=O)NCC2CCN(c3cnccn3)CC2)c1", "Percent Effect": 113.6}
{"compound": "Cc1[nH]ncc1CCCNC(=O)N1CCN2CCCCC2C1", "note": "(centres undefined)", "Percent Effect": -2.363}
{"compound": "CC(C)NC(=O)NC[C@@]1(COc2cnccn2)C[C@@H](O)[C@@H](O)C1.Cl", "Percent Effect": -2.608}
{"compound": "N#Cc1ccnc(SCC2CN=C(N3CCOCC3)S2)c1", "note": "(centres undefined)", "Percent Effect": 11.27}
{"compound": "CS(=O)(=O)c1ccccc1C(=O)NCCCN1CCc2ccccc2C1", "Percent Effect": 5.39}
{"compound": "COCCNC(=O)CCc1c(C)nn(-c2nc(C)c(C)c(=O)[nH]2)c1C", "Percent Effect": -2.178}
{"compound": "Cc1ccc(S(=O)(=O)Cc2noc([C@@H]3C[C@@H](O)CN3)n2)cc1", "Percent Effect": 5.528}
{"compound": "CCCS(=O)(=O)NC(=O)c1cc(C)n(-c2ccccc2)n1", "Percent Effect": 6.254}
{"compound": "O=C(NCCc1ccc(F)cc1)NCC(O)c1cccc(F)c1", "note": "(centres undefined)", "Percent Effect": 98.05}
{"compound": "CC(C)OCc1ncn2c1CN(CCO)CCC2.O=C(O)C(F)(F)F", "Percent Effect": -4.222}
{"compound": "Cc1cc(C)n(-c2nc(C(=O)NCCS(=O)(=O)N3CCCCC3)cs2)n1", "Percent Effect": 95.89}
{"compound": "CC(C)Cc1cc(NC(=O)N2CCC(Oc3cccnc3)C2)n(C)n1", "note": "(centres undefined)", "Percent Effect": -4.031}
{"compound": "CN(C)CC(=O)N1CCc2ncnc(-c3cncnc3)c2CC1.O=C(O)C(F)(F)F", "Percent Effect": 2.289}
{"compound": "CC(c1ccccn1)N(C)Cc1cccc(C(=O)Nc2nccn2C)c1", "note": "(centres undefined)", "Percent Effect": 66.38}
{"compound": "CNS(=O)(=O)c1cccc(C(C)NCc2cccc(OC)c2)c1", "note": "(centres undefined)", "Percent Effect": 4.426}
{"compound": "Cc1cc2c(c(-c3cnccn3)c1)OC(CN)C2", "note": "(centres undefined)", "Percent Effect": -6.126}
{"compound": "CCC(=O)N1CCc2nc(N3CCOCC3)nc(N(C)C)c2CC1", "Percent Effect": -3.249}
{"compound": "CCOC1CCC2(CCN(C(=O)c3csnn3)CC2)c2ccccc21", "note": "(centres undefined)", "Percent Effect": 117.6}
{"compound": "CCN1C(=O)CCCC12CCCN(C(=O)c1ccsc1)C2", "note": "(centres undefined)", "Percent Effect": 0.7078}
{"compound": "CC(NS(C)(=O)=O)C(=O)N(C)Cc1csc(-c2ccccc2)n1", "note": "(centres undefined)", "Percent Effect": -10.17}
{"compound": "c1cnc2c(c1)nc1n2[C@@H](CNCc2nccs2)COC1", "Percent Effect": -1.802}
{"compound": "O=S(=O)(Cc1cccc(F)c1)NCC(O)Cc1ccccc1", "note": "(centres undefined)", "Percent Effect": 13.38}
{"compound": "Cc1cc(NC(=O)CCN(CC2CCOC2)C2CC2)no1", "note": "(centres undefined)", "Percent Effect": 14.41}
{"compound": "Cc1nn(C)c(Cl)c1C1CCCN1Cc1cn2ccsc2n1", "note": "(centres undefined)", "Percent Effect": 41.71}
